High-throughput results: PubChem BioAssay, Broad Institute
Shown are actives, neighbours in structure and some others; about 2.6% of the full set was active somewhere.
NFkB SMM = binds human NF-kappa-B p105 on microarray; P19838; Small molecule microarray, anti-His fluorescence binding; calls only; actives 1.3% (n = 17,000); AID 624139;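 active = spot fluorescence over background significantly raised, with a chance value under 7% in all four replicate spots of the compound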;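 note: probe protein is his-tagged human p50 processed subunit at 1 µg/ml; raw spot fluorescence signals with no normalization applied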
p53 PUMA act = restores mutant p53 pathway signaling in SW480 cells; SW480 PUMA-promoter luciferase, p53 mutant reactivation; activation, % at 9.98 µM; actives 1.5% (n = 28,000); in the data active = activation above about 52%
mut p53 SMM = binds human mutant p53 on microarray. actives 0.4% (n = 17,000). calls only. small molecule microarray binding, anti-GST fluorescence;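 active = compounds whose four printed spots each glow above background more than chance allows, each with a p-value under 7%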
STAT3 SMM = STAT3 (human) binding; calls only; Small molecule microarray, His-STAT3 binding, anti-His fluorescence; P40763; actives 0.2% (n = 17,000); AID 624138;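 active = compounds whose four printed spots each show fluorescence over background unusually high for their array block, chance value under 7%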
Target sequence (P40763 whole entry, looked up): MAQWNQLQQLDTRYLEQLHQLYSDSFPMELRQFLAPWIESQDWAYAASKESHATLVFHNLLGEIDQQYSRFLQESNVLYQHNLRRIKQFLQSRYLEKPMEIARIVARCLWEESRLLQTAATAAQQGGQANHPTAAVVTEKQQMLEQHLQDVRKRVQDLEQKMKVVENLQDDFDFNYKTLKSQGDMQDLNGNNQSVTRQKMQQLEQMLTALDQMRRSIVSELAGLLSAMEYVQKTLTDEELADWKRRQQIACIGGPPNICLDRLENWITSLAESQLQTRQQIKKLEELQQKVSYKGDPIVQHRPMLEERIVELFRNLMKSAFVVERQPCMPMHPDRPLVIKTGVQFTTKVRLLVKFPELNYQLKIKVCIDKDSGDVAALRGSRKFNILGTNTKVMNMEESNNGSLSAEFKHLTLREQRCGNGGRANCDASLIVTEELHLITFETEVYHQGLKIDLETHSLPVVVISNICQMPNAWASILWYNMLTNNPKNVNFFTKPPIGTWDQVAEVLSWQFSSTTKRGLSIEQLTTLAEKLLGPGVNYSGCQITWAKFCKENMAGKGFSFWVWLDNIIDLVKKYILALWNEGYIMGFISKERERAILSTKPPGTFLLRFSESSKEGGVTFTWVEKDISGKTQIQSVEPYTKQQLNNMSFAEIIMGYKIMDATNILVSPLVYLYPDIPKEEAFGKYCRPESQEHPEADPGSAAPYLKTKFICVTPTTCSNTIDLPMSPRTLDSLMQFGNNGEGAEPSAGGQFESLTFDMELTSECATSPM
Myc binder = binds human c-Myc on microarray | P01106 | calls only | small molecule microarray, His-c-Myc binding, anti-His fluorescence | actives 1.5% (n = 17,000) | AID 624141;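 active = spot fluorescence over background with P-value below 7% in all four replicate spots, showing protein binding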;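 note: score is binary with 100 for all four spots passing and 0 otherwise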
* marks the source's active call; other numbers are inactive results; i = inactive; . = no result shown; + = active, no number.

SMILES	NFkB SMM	p53 PUMA act	mut p53 SMM	STAT3 SMM	Myc binder
C[C@@H]1CN([C@@H](C)CO)C(=O)c2cc(NS(C)(=O)=O)ccc2O[C@@H](C)CCCCO[C@@H]1CN(C)C(=O)Nc1ccc(C(F)(F)F)cc1	i	-4	i	+	i
C[C@H]1CCCCO[C@H](CN(C)C(=O)C2CCCCC2)[C@@H](C)CN([C@@H](C)CO)C(=O)c2cc(NS(=O)(=O)c3ccccc3)ccc2O1	+	-7	i	i	+
COc1ccc(NC(=O)CSc2nc3ccccc3o2)c([N+](=O)[O-])c1	i	69*	i	i	i
C[C@@H]1CN([C@@H](C)CO)C(=O)c2cccc(NC(=O)Nc3ccccc3)c2O[C@@H]1CN(C)C(=O)NC1CCCCC1	i	-10	i	i	i
Cc1ccc(OCC(=O)Nc2ccc3c(c2)oc2ccccc23)cc1[N+](=O)[O-]	.	-7	.	.	.
Cc1cccc(OCC(=O)Nc2ccc3c(c2)nc(CN2CCCCC2)n3C)c1	.	9	.	.	.
C[C@H](CO)N1C[C@H](C)[C@@H](CN(C)Cc2ccc(Cl)c(Cl)c2)Oc2c(NC(=O)C3CCOCC3)cccc2C1=O	i	-12	i	i	i
NC(=O)NCC#Cc1ccc2c(c1)[C@]1(C(=O)N2)[C@H](c2ccccc2OCCO)N2[C@H](c3ccccc3)[C@H](c3ccccc3)OC(=O)[C@H]2[C@@H]1C(N)=O	i	.	i	i	i
CC(=O)c1cccc(NC(=O)c2ccsc2NC(=O)COc2ccccc2)c1	i	9	i	i	i
CC(=O)Nc1ccccc1NC(=O)COc1ccc2ccccc2c1Br	i	-10	i	i	i
Cc1noc(C)c1NC(=O)Nc1ccc2c(c1)C(=O)N([C@H](C)CO)C[C@@H](C)[C@@H](CN(C)C(=O)C1CCCCC1)OCCCC[C@H](C)O2	i	14	i	i	i
CCCN(C)C[C@H]1OCCCC[C@@H](C)Oc2ccc(NS(=O)(=O)c3ccc(OC)cc3)cc2C(=O)N([C@H](C)CO)C[C@H]1C	i	-11	+	i	i
COC(=O)C(CC#Cc1ccc2c(c1)[C@]1(C(=O)N2)[C@H](C(=O)N2CCN(c3ncccn3)CC2)[C@H]2C(=O)O[C@H](c3ccccc3)[C@H](c3ccccc3)N2[C@@H]1c1ccc(OCCO)cc1)C(=O)OC	+	.	i	i	i
CCc1ccc(OCC(=O)Nc2ccc(-c3nc4ccccc4o3)c(O)c2)cc1	.	59*	.	.	.
Cc1ccccc1OCC(=O)Nc1cccc(-c2nc3ccccc3s2)c1	i	79*	i	i	i
COc1ccc(S(=O)(=O)Nc2cccc3c2O[C@@H](CN(C)Cc2ccc(C(F)(F)F)cc2)[C@H](C)CN([C@H](C)CO)C3=O)cc1	i	10	i	+	i
CN1C(=O)c2ccc(C(=O)Nc3ccc(OCC(=O)O)cc3)cc2C1=O	.	9	.	.	.
Cc1noc(C)c1S(=O)(=O)Nc1ccc2c(c1)C(=O)N([C@H](C)CO)C[C@H](C)[C@@H](CN(C)C(=O)NC(C)C)OCCCC[C@H](C)O2	+	-5	i	i	i
O=C(NCc1ccccn1)Nc1ccc(F)cc1F	i	34	i	i	i
Cc1ccc(NC(=O)C(C)Oc2ccc(Cl)cc2Cl)c([N+](=O)[O-])c1 (configuration not stated)	i	77*	i	i	i
C[C@H]1CN([C@@H](C)CO)C(=O)c2cccc(NC(=O)NC3CCCCC3)c2O[C@@H]1CN(C)C(=O)Nc1ccc(C(F)(F)F)cc1	+	-4	i	i	+
O=C(COc1ccc(Br)cc1CO)Nc1ccccc1F	.	112*	.	.	.
CCOC(=O)COc1ccc(-c2nc3c([nH]2)c(=O)n(C)c(=O)n3C)cc1OC	i	-3	i	i	i
O=C(CN1C(=O)c2ccccc2S1(=O)=O)Nc1ccccc1C(=O)N1CCCC1	.	6	.	.	.
C[C@H]1CCCCO[C@H](CN(C)CC2CC2)[C@@H](C)CN([C@@H](C)CO)C(=O)c2cc(NS(=O)(=O)c3ccccc3)ccc2O1	i	.	i	i	i
SMILES	NFkB SMM	p53 PUMA act	mut p53 SMM	STAT3 SMM	Myc binder
CN(c1ccc(OCC(=O)O)cc1)S(=O)(=O)c1ccc(F)cc1	+	-1	i	i	i
COC(=O)COc1ccc(NC(=O)c2ccc(NC(C)=O)cc2)cc1	i	-9	i	i	i
COc1ccc(NC(=O)c2ccc(OC(C)C(=O)O)cc2)cc1Cl (configuration not stated)	+	9	i	i	i
O=C(COc1ccccc1Cl)NCc1ccco1	.	21	.	.	.
Cn1c(SCC(=O)Nc2cccc(C(F)(F)F)c2)nnc1-c1ccc(F)cc1	.	-16	.	.	.
COc1cccc(OCCSc2nc(N)cc(N)n2)c1	i	64*	i	i	i
NC(=O)NCC#Cc1ccc2c(c1)[C@]1(C(=O)N2)[C@H](C(=O)N2CCCCCCC2)[C@H]2C(=O)O[C@H](c3ccccc3)[C@H](c3ccccc3)N2[C@@H]1c1ccccc1OCCO	i	.	+	i	+
C[C@H]1CCCCO[C@@H](CN(C)C(=O)C2CCCCC2)[C@@H](C)CN([C@@H](C)CO)C(=O)c2cc(NS(=O)(=O)c3ccccc3)ccc2O1	i	-10	i	i	i
COc1cc(OC)c(NC(=O)CN(C)S(=O)(=O)c2ccc(Br)cc2)cc1Cl	.	-1	.	.	.
N#Cc1ccc(NC(=O)c2ccc(Br)o2)cc1	.	64*	.	.	.
Cc1noc(C)c1NC(=O)Nc1ccc2c(c1)C(=O)N([C@@H](C)CO)C[C@@H](C)[C@@H](CN(C)C(=O)C1CCCCC1)OCCCC[C@@H](C)O2	i	1	i	+	i
COCCNC(=O)c1ccccc1-c1nc(-c2ccc(Cl)cc2)no1	.	59*	.	.	.
COCC(C)NCc1ccc(OC)c(OC)c1OC (configuration not stated)	i	-8	i	i	+
Cc1ccc(NC(=O)CN(c2cccc(F)c2)S(C)(=O)=O)cc1Cl	.	0	.	.	.
CC1OC(O[C@H]2CC[C@@]3(C)C(CC[C@]4(C)C3CC=C3[C@@H]5CC(C)(C)C[C@@H](O)[C@]5(C)CC[C@]34C)[C@@]2(C)CO)C(OC2OC(C(=O)O)C(O)C(O)C2OC2OCC(O)C(O)C2O)C(O)C1O (some centres not stated)	i	-6	i	i	i
COc1ccc(C(c2cn(C)c3ccccc23)c2cn(C)c3ccccc23)c(OC)c1OC	i	-7	i	i	i
C[C@@H]1CCCCO[C@@H](CN(C)S(=O)(=O)c2ccccc2)[C@H](C)CN([C@H](C)CO)C(=O)c2cc(N(C)C)ccc2O1	i	-21	i	i	i
COc1ccc(NC(=O)C(C)Oc2ccccc2)c([N+](=O)[O-])c1 (configuration not stated)	.	86*	.	.	.
Fc1cccc(/C=N/N=C/c2cccc(F)c2)c1	i	88*	i	i	i
C[C@@H]1CCCCO[C@@H](CN(C)C(=O)CCC(F)(F)F)[C@H](C)CN([C@@H](C)CO)C(=O)c2cc(NC(=O)CCC(F)(F)F)ccc2O1	+	-6	i	i	+
